Source: PubChem BioAssay (Sanford-Burnham Center for Chemical Genomics)
TROY signal inh: inhibitors of TROY-dependent NF-kB signaling; actives 0.98% (n = 360,000); Q293 LMP1-TROYcd NF-kB luciferase reporter, 4 h; inhibition, % at 10 µM; AID 1347056;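 active = compounds whose plate-normalised and pattern-corrected inhibition of the luciferase reporter signal at the single screening dose is 50% or more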
TWEAK-Fn14 inh: blocks TWEAK-Fn14 interaction in a reporter cell assay; TWEAK-stimulated Fn14 reporter cells, luciferase luminescence, 8 h; inhibition, % at 10 µM; actives 2% (n = 360,000); in the data active = inhibition above about 50%
KKLEB tox: reduces viability of KKLEB cystic fibrosis airway cells; activity change (cytotoxicity), % at 5 µM; KKLEB CF airway cells viability, ATPlite luminescence, overnight; active compounds read low; cells stimulated with P. aeruginosa culture filtrate; actives 0.36% (n = 360,000);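 active = corrected activity change at or below -50% at 5 µM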
CF NFkB block: inhibitors of cystic fibrosis induced NF-kB; KKLEB NF-kB-GFP reporter, PAF-induced, GFP fluorescence overnight; inhibition, % at 5 µM; actives 0.86% (n = 360,000); AID 588850;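 active = at least 50% inhibition at 5 µM, scaled per plate between neutral and stimulator controls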;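 note: PAF is a Pseudomonas aeruginosa culture filtrate used as stimulus; plate controls were PAF-stimulated DMSO wells for no effect and unstimulated DMSO wells for full effect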
Peg3 prom inh: Peg3 promoter activity inhibition | HeLa PEG-Prom luciferase reporter, luminescence, overnight | inhibition, % at 20 µM | actives 1.7% (n = 360,000) | AID 588405;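 active = inhibition of at least 50% at 20 µM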
HIF-2a inh: blocks HIF-2a reporter activity; 786-0 RCC cells HIF-2a reporter, luciferase luminescence, overnight; inhibition, % at 18.8 µM; actives 0.72% (n = 360,000); AID 624352;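 active = inhibition of the luminescence signal of 40% or more relative to plate controls, in a single-dose primary screen at 18.75 µM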
CF NFkB inh conf: confirmation of cystic fibrosis induced NF-kB inhibitors; inhibition, % at 5 µM; shares compounds with CF NFkB block; actives 64% (n = 1,300); KKLEB CF airway cells, PAF-induced NF-kB-GFP fluorescence, overnight; in the data active = inhibition above about 40%;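 note: stimulus PAF is a Pseudomonas aeruginosa filtrate and not platelet activating factor; plate controls were DMSO wells with stimulus for no effect and unstimulated DMSO wells for full effect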
An asterisk follows results filed as active; i = inactive; x = not tested or not shown. In the library only some 4% were active in any assay of this set; here they are far more common.

SMILES	TROY signal inh	TWEAK-Fn14 inh	KKLEB tox	CF NFkB block	Peg3 prom inh	HIF-2a inh	CF NFkB inh conf
CC(C)(C)c1nc(NC(=O)Nc2ccccc2)sc1Br	23	61*	-49	69*	-198	-299	65*
S=C(Nc1cccc2ccccc12)Nc1cccc2ccccc12	49	92*	-37	84*	-31	-78	11
Cc1ccc(NC(=O)c2ccccc2NS(=O)(=O)c2ccc(Cl)s2)cc1S(=O)(=O)N1CCOCC1	52*	78*	-49	57*	-17	-8	80*
O=C1c2cc(Br)ccc2N(Cc2ccc(Br)cc2)S(=O)(=O)C1c1cc(Cl)c(Cl)cc1[N+](=O)[O-] (stereo not given)	45	0	13	24	17	11	x
Cc1ccnc(NC(=O)c2ccc([N+](=O)[O-])o2)c1	14	0	3	51*	-66	-138	20
COc1cccc(/C=C/C(=O)c2ccc3c(c2)OCO3)c1OC	-85	-13	-16	6	-219	-198	x
O=C1N(c2ccccc2C(F)(F)F)O[C@@]1(c1ccccc1)C1CCCCC1	-6	11	-15	65*	57*	3	60*
CCn1cc([N+](=O)[O-])c(C(=O)Nc2ccn(C34CC5CC(CC(C5)C3)C4)n2)n1	-4	2	9	9	6	17	x
COc1ccc2cc(C(N)=O)c(=Nc3ccc(C)cc3)oc2c1	7	67*	-14	63*	-166	-215	96*
O=C(OCC(=O)N(CCc1ccccc1)Cc1ccccc1)c1ccc(F)c(S(=O)(=O)N2CCOCC2)c1	2	-8	4	-4	8	-1	x
Cc1ccc(-n2nc3c(=O)n(C(C)C(=O)NCCC4=CCCCC4)nc(C)c3c2C)cc1 (stereo not given)	33	43	-8	-28	27	21	x
C=CCc1cccc(/C=N/NC(=O)CCCNc2ccc(C)cc2)c1O	-1	-13	-6	0	29	20	x
Clc1cncc(Cl)c1N/N=C/c1ccncc1	63*	59*	-42	81*	-12	14	78*
COc1cc(OC)nc(Nc2nc(C(N)c3ccccc3Cl)cs2)n1 (stereo not given)	9	13	-36	50*	38	12	8
COc1ccc(N2CC(C(=O)N(C)CC(=O)Nc3ccc(Cl)c(C(F)(F)F)c3)CC2=O)c(OC)c1 (stereo not given)	29	-4	14	7	20	11	x
COc1ccc(/C=N/NC(=O)c2cccnc2)cc1CN1CCCc2ccccc21	6	30	-13	-20	28	18	x
CC(Oc1cccnc1[N+](=O)[O-])C(=O)Nc1cccc(Cl)c1 (stereo not given)	-3	-7	6	4	-27	-28	x
COc1ccc(Nc2cccc3ccccc23)cc1	82*	104*	-22	76*	-11	-115	-4
O=C(N/N=C/c1ccccc1Cl)c1[nH]c2ccc(Br)cc2c1-c1ccccc1	21	38	-14	63*	14	13	76*
O=C(Nc1cccc(Cl)c1)Nc1ccc(Br)cc1F	11	33	-43	59*	-155	-248	20
Cc1ccc2nsnc2c1NC(=O)c1ccc([N+](=O)[O-])o1	-1	5	7	73*	22	38	37
O=[N+]([O-])c1ccc(-c2nn(-c3ccccc3)cc2/C=N/n2c(-c3cccs3)n[nH]c2=S)cc1	-37	-39	-34	56*	14	5	-7
CCCn1c(-c2nonc2N)nc2ccccc21	25	31	-28	66*	8	7	61*
Oc1cc2c(cc1C(c1ccc(Cl)c(Cl)c1)N1CCCC1)OCO2 (stereo not given)	16	16	-48	64*	31	29	44*
CN(C)c1ccc(-c2nn3c(-c4ccccc4Cl)nnc3s2)cc1	-3	-3	-35	54*	9	-17	68*
SMILES	TROY signal inh	TWEAK-Fn14 inh	KKLEB tox	CF NFkB block	Peg3 prom inh	HIF-2a inh	CF NFkB inh conf
O=S(=O)(c1ccc(S(=O)(=O)N2CCCC2)cc1)N1CCCCCC1	-13	-7	3	-3	5	9	x
Cc1cccc(NC(=O)CSc2nnc(-c3cc(C)[nH]n3)n2N)c1	-6	13	-4	7	3	-1	x
CCN(Cc1ccc2c(c1)OCO2)C(=O)/C=C/c1cccc(Br)c1	-37	-33	-12	3	-53	-81	x
COc1ccc(-c2cc(NC=O)c3ncc(-c4cc(OC)c(OC)c(OC)c4)n3c2)cc1	12	25	-28	52*	-1	-30	70*
CCN(CC(=O)Nc1ccccc1OC)Cc1csc(CC(=O)Nc2ccc(C)cc2)n1	4	-9	-3	-9	19	3	x
CCCNC(=O)c1cc(C2CCCCN2S(C)(=O)=O)on1 (stereo not given)	5	-4	0	15	-13	-2	x
Cc1ccc(C)c(S(=O)(=O)N2CCN(C(=O)CNC(=O)c3sc4ccccc4c3Cl)CC2)c1	-13	-28	-18	11	3	6	x
O=C(c1ccc(-n2cncn2)c2ccoc12)N1CCOCC1	-2	4	-2	10	3	4	x
Cc1cc(C(=O)OCC(=O)Nc2ccccc2Br)c(C)o1	-18	-3	18	-17	-17	-8	x
COc1ccc(-c2ccc(CN3C(CC(C)C)C(=O)N(Cc4cn(Cc5ccco5)nn4)CCS3(=O)=O)cc2)cc1 (stereo not given)	-5	4	-9	57*	19	17	36
NC(=O)CN1CCN(CCN2C(=O)c3cccc4cccc(c34)C2=O)CC1	-32	4	0	-15	-15	-16	x
Cc1ccc(S(=O)(=O)NCCC(=O)NCC(c2ccco2)N2CCCCC2)cc1C (stereo not given)	5	2	3	10	-9	2	x
CC(C)[C@H](CO)Nc1nc(NCc2ccc(S(N)(=O)=O)cc2)c2ncn(C(C)C)c2n1	15	27	-16	71*	21	24	104*
CC(C)(C)n1nnnc1C(c1ccccc1)N1CCN(c2ncccc2C(F)(F)F)CC1 (stereo not given)	-1	-40	x	x	x	0	x
COc1ccc(C(=O)/C=C2\Sc3ccccc3N2C)cc1	-25	42	-2	-3	-218	-181	x
Cn1c(-c2ccc(F)c(F)c2)cc2onc(-c3ccccc3)c2c1=O	-6	9	-3	-36	i	-335	x
COc1cc(C(=O)Nc2cc3c(cc2N2CCCCC2)n(C)c(=O)n3C)cc(OC)c1OC	-15	21	1	-63	0	-52	x
CCc1cc2c(Sc3nc4ccccc4s3)ncnc2s1	-21	94*	-46	67*	15	-5	89*
